# Pf apPOL inh: Pf-apPOL inhibitors, biochemical, fluorescence; Plasmodium falciparum apicoplast DNA polymerase (apPOL); inhibition, % at 10 µM; AID 1794808, 2022; 0.25% of 210,000 active; Recombinant Pf-apPOL, molecular beacon fluorescence, 1.5 h
# mHTT-CaM PPI inh: mutant huntingtin-calmodulin interaction inhibitors – biochemical, AlphaScreen, primary screen; P42858; AlphaScreen His-mHTT/GST-CaM binding, luminescence; inhibition, % at 15 µM; 3.6% of 190,000 active; AID 1671202, 2021;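 further: 0% = both proteins with DMSO and 100% = one protein alone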
# Target sequence (P42858 whole entry, looked up, stated change not applied): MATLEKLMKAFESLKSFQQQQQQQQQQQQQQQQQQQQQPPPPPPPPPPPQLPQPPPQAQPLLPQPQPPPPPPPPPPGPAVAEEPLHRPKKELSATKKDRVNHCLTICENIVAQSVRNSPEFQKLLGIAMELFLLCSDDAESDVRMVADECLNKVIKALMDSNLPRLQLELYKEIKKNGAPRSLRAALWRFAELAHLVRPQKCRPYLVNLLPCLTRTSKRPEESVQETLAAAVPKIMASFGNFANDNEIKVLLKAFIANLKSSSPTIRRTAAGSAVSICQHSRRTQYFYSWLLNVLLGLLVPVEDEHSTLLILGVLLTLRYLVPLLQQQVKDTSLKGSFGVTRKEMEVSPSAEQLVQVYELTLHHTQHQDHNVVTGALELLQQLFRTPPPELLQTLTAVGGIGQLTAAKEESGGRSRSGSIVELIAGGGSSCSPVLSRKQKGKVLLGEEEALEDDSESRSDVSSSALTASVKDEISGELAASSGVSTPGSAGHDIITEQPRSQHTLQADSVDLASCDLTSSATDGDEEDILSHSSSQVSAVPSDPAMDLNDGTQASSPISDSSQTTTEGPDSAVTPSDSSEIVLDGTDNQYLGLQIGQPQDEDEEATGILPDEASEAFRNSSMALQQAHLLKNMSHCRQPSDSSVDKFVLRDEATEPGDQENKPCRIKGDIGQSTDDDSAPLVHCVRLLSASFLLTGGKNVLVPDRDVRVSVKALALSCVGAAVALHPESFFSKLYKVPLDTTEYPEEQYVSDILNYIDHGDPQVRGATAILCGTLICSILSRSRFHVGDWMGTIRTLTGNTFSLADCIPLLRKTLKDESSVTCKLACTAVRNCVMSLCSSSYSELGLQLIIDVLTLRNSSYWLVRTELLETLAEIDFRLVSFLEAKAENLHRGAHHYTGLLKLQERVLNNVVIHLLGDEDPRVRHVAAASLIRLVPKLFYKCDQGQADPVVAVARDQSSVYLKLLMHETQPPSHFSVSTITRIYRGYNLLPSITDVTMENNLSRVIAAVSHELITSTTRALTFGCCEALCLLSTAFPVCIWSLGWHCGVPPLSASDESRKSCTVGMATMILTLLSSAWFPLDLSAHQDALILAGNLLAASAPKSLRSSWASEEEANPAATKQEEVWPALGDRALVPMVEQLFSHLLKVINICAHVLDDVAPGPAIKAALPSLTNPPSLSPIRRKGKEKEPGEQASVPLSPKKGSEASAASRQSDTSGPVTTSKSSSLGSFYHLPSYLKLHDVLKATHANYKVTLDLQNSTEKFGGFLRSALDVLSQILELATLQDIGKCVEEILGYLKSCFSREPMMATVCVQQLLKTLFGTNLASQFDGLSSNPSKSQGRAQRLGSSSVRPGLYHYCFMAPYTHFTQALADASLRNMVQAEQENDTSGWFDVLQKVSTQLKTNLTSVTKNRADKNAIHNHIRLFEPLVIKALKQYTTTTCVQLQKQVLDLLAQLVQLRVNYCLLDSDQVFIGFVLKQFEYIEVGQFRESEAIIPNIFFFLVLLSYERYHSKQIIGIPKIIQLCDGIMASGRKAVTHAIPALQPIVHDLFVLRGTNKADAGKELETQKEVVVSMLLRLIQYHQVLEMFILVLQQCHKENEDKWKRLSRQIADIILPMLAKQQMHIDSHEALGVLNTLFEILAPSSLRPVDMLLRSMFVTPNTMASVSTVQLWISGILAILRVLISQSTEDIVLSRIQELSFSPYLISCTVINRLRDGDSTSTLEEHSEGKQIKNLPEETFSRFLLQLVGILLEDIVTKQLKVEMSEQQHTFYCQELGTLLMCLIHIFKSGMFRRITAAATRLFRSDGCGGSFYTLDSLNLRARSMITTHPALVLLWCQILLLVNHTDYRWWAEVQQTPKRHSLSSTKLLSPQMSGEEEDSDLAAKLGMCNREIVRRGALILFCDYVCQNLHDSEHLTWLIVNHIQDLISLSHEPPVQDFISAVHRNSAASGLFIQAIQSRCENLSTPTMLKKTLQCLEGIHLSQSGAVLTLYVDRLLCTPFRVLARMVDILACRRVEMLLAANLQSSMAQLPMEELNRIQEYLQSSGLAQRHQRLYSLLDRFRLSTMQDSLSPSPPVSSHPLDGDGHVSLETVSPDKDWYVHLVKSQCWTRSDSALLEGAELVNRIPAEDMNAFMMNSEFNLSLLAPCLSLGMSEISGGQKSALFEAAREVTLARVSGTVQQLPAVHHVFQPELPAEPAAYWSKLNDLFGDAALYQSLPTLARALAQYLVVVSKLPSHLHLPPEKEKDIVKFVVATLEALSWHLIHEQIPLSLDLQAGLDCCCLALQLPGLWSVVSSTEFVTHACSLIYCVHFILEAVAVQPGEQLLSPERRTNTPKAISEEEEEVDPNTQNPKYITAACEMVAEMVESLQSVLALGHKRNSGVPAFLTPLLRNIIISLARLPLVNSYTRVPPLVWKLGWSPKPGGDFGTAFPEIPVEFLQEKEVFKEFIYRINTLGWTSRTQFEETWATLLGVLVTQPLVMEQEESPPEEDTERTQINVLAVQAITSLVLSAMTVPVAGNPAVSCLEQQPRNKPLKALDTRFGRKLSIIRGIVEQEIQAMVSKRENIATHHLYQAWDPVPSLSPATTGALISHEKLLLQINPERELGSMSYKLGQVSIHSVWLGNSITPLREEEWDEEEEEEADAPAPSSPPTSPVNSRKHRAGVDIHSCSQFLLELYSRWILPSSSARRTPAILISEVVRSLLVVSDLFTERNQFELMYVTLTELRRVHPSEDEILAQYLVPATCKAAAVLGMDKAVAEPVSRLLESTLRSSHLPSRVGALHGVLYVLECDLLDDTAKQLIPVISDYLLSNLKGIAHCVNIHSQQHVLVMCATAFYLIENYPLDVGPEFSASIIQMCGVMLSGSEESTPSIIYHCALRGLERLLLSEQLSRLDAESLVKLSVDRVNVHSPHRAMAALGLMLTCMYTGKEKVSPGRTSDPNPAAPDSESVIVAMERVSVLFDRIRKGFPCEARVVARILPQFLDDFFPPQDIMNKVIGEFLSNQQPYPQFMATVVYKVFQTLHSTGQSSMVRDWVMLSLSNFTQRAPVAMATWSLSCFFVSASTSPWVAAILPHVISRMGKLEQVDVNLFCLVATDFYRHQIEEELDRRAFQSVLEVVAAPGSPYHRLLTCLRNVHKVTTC
# Starred values were filed as active, the others as inactive; x = no result shown; ! = not confirmed by another sample. Sampled rows, rich in hits. Any-hit rate of the full collection: about 3.6%. No stated cut-off is given here; in the data, active means inhibition above about 50%; inactive means the rest.
SMILES,Pf apPOL inh,mHTT-CaM PPI inh
COc1ccc(OC)c(NC(=O)c2c(NCc3cccc(OC)c3OC)sc3c2CCC3)c1,-13.1,59.0*
CC(C)c1ccc(NC(=O)O[C@H]2CCC23CCC(c2ccccc2)CC3)cc1 (stereo partly drawn),-1.2,-14.8
O=C(NC(Nc1ccc(Cl)cc1)C(Cl)(Cl)Cl)c1ccco1 (stereo not drawn),4.4,3.0
Cc1ccc(C(=O)N=c2sc(C)cn2C(C)C(=O)NC2CC2)cc1 (stereo not drawn),2.1,0.3
COc1ccc(Oc2nc3c(c(=O)n(Cc4ccccc4)c(=O)n3C)n2C)cc1,65.1*,18.0
Cc1nnc(NC(=O)c2cn(C)cc3c(=O)[nH]nc2-3)s1,-5.6,-7.7
O=C(Cc1ccc(F)cc1)N1CCc2[nH]cnc2C1c1ccccc1 (stereo not drawn),-1.5,18.3
COc1ccc(-c2nccc(C3CCCN(C(=O)c4ccccc4C)C3)n2)cc1 (stereo not drawn),0.0,2.7
COc1cccc(CNC(=O)c2c[nH]n3c(=O)c(Cc4ccccc4F)c(C)nc23)c1,-15.0,72.0*
Cc1ccc(S(=O)(=O)Nc2cccc3ccc(C)nc23)cc1,-8.5,0.9
O=C(C1CC1)N1CCN(c2nc(CN3CCOCC3)cs2)CC1,1.2,-1.6
CC(Oc1ccc(Cl)cc1Cl)C(=O)Nc1ccncc1 (stereo not drawn),-3.9,-3.5
Cc1c(C(=O)NCCC(C)C)oc2ccc(S(=O)(=O)N3CCC(C)CC3)cc12,-2.2,-14.0
CSc1ccc(C2C(C#N)=C(N)Oc3cc(N(C)C)ccc32)cc1 (stereo not drawn),-4.0,42.1
CCCOc1ccccc1/C=c1\sc2nc(=O)c(-c3ccccc3)nn2c1=O,-4.9,12.0
Cn1c(=O)c2c(-c3ccccc3)n(-c3ccc(F)cc3)cc2n(C)c1=O,75.2*,41.0
Cc1c(NC(=O)c2cncc(Br)c2)cccc1-c1nc2ccccc2s1,1.0,12.9
O=C1NC(c2cccc(F)c2)Nc2sc3c(c21)CCC3 (stereo not drawn),2.5,13.0
N#CC1=C(N)SC(N)=C(C#N)C1c1ccccc1,0.1,28.6
COc1cccc2cc(-c3cc(=O)oc4ccc(OCC(=O)OC(C)(C)C)cc34)oc12,-4.9,-4.2
O=C1Nc2ccccc2S/C1=C\C(=O)N1CCN(c2ccc(F)cc2)CC1,-24.0,26.0
CCOc1ccc(-c2[nH]nc3c2C(c2ccc(F)cc2)C(C#N)=C(N)O3)c(OCC)c1 (stereo not drawn),0.9,29.0
Cc1nc(N)sc1-c1csc(Nc2cccc(C(=O)O)c2)n1,-2.3,29.9
Cc1[nH]nc2c1C(c1ccc(-c3ccccc3Cl)o1)C(C#N)=C(N)O2 (stereo not drawn),-2.8,50.0*
COc1ccc(S(=O)(=O)NCCO)c2cccnc12,2.6,-1.0
SMILES,Pf apPOL inh,mHTT-CaM PPI inh
Cc1ccc(-n2c(O)cnc2Nc2nc(C)cc(C)n2)cc1,24.1,2.0
O=C1c2ccccc2-c2onc3c(Br)cc(Br)c1c23,-1.1,10.0
CC(=O)NCC(=O)N1CCC(Oc2cc(N3CCOCC3)ncn2)C1 (stereo not drawn),-2.8,-1.6
COc1ccc(OC)c(NC(=O)c2c(NCc3cccc(F)c3)sc3c2CCC3)c1,-15.9,73.0*
Cc1cc(S(=O)(=O)N=C2C=CC(=O)c3ccccc32)ccc1Cl,-5.0,90.0*
CCN(CC)CCNC(=O)CN1C(=O)/C(=C/c2ccc(Cl)cc2)Sc2ccccc21,3.9,59.0*
O=C(Cc1cccc(F)c1)N1CCC(c2cnn(-c3ccccc3)c2)CC1,-1.5,2.9
COCCNC(=O)c1c[nH]c2ccc(S(=O)(=O)N(C)c3ccc(Cl)cc3)cc2c1=O,-9.6,50.0*
O=C(O)CC(c1ccccc1)c1ccco1 (stereo not drawn),9.3,-3.1
Nc1nc2ccccc2n1CCOc1ccc(Cl)cc1Cl,-2.9,74.8*
O=C(Nc1c(Cl)cccc1Cl)C1(c2ccccc2)CCOCC1,85.8*,2.0
Cc1ccc(/C=C2\N=C(c3cc([N+](=O)[O-])ccc3Cl)OC2=O)cc1,-7.0,-2.0
CCCN(C(=O)C1CCN(c2ncnc3c2nc2n3CCCCC2)CC1)c1ccccc1C,-2.7,16.9
Cc1ccccc1CNC(=O)C1(C)CCCN(C(=O)Nc2cccc(Cl)c2C)C1 (stereo not drawn),8.6,5.8
COc1cc(/C=C2\C(=O)ON=C2C)cc(Br)c1OCc1cccc(F)c1,-2.7,51.0*
CN1CCc2cc(C(CNC(=O)c3ccccc3Br)N3CCOCC3)ccc21 (stereo not drawn),-24.3,38.3
CC(Cc1ccco1)NC(=O)CCC(=O)N1CCCn2nc(-c3cccn3C)cc21 (stereo not drawn),-2.1,42.8
COc1cc2c(cc1OC)C(C(=O)NC1CCCCCC1)C(c1ccccc1F)N(C)C2=O (stereo not drawn),-5.3,20.0
COc1cccc(CNc2cccc3cccnc23)c1O,-5.3,54.0*
O=C(NC1(c2nc(-c3ccncc3)no2)CCCCC1)c1ccc2c(c1)OCO2,-1.5,22.3
CCOc1ccc(C(=O)Nc2ccc(F)cc2F)cc1Cl,-3.1,-8.5
COc1cccc(NC(=O)Nc2nnc(CCc3ccccc3)s2)c1,-4.4,-4.2
Cc1ccc(C(=O)Nc2c3c(nn2-c2ccccc2C)CSC3)cc1C,-4.4,62.0*
CCCC(C(=O)O)N1C(=O)C(=Cc2ccccc2OC)SC1=S (stereo not drawn),-60.2,60.0*
O=C(Nc1ccc2c(c1)OCO2)C1CC(=O)N(CCc2c[nH]c3ccc(Cl)cc23)C1 (stereo not drawn),-4.4,82.0*
SMILES,Pf apPOL inh,mHTT-CaM PPI inh
Cn1ccc2c(N(Cc3ccccc3)Cc3ccccc3)cc3c(c21)C1CCC3C1 (stereo not drawn),-1.9,12.2
O=S(=O)(Nc1nccs1)c1ccc2ccccc2c1,x,-2.3
CC(=O)c1cccc(NC(=O)CN(C)S(=O)(=O)c2ccc3[nH]c4c(c3c2)CCCC4)c1,-2.4,27.7
CCOc1cc(C(Nc2cc(C)ccn2)c2ccc3cccnc3c2O)ccc1O (stereo not drawn),-1.8,100.0*
Cc1cccc(C(=O)N2CCC(CCOc3ccccc3)CC2)c1,-4.0,-11.8
O=C(Nc1ccn(Cc2c(F)cccc2Cl)n1)c1cc2ccccc2oc1=O,0.9,-1.0
O=C(COc1ccc(Cl)cc1Cl)Nc1cccc(Cl)c1Cl,-3.6,0.3
O=C(O)COCC(=O)Nc1ccccn1,-5.2,x
CC1(C)Oc2ccc(Br)cc2C2CC(c3cccs3)=NN21 (stereo not drawn),-3.3,59.0*
CCC(=O)Nc1c(-c2cccc(OC)c2)n[nH]c1CC,69.6*,91.4*
COc1cccc2cc(C(=O)N3CC4(COC(C)(C)OC4)C3)c(=O)oc12,-2.4,-9.5
CC(C)CC(NC(=O)C(C)Nc1c2ccccc2nc2ccccc12)C(=O)O (stereo not drawn),-1.7,65.0*
O=C1/C(=C/c2ccc([N+](=O)[O-])cc2)C=C(c2ccccc2)N1c1ccc(O)cc1,1.5,59.0*
C=CCNC(=O)C(=O)Nc1cc(OC)ccc1OC,-7.3,-3.7
O=[N+]([O-])c1cccc(C2Nc3c(Cl)cccc3C3C=CCC32)c1 (stereo not drawn),-0.9,75.1*!
O=C(Nc1ccc2c(c1)OCO2)c1ccccc1Cl,-6.4,-4.7
Fc1ccc(NCc2ccc3c(c2)OCCO3)cc1F,2.0,-14.2

# From PubChem BioAssay
